From the supplement of paper PMC10849652
The full data set covers some 7,900 targets. This sample favours those with a hit. About 0.6% of all pairs of compound and target were hits.

How the values were obtained:
Assay in all cases: log2 fold change, soluble protein after heating vs DMSO (PISA); higher = thermal stabilisation; K562 cells, 10 uM, 30 min; active = over 0.2 and 3.5 SD of the protein, either way, in both replicates (recomputed)
[1] = compound: CC1=C(C=C(C=C1)NC(=O)C2=CC(=CC=C2)C(C)(C)C#N)NC3=CC4=C(C=C3)N=CN(C4=O)C
Method in brief: (§1)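 Soluble protein was quantified by TMTpro 16plex LC-MS/MS after channel sums were equalised. It was obtained as the supernatant after 21,000xg for 90 min from pooled aliquots of K562 cells (2×10^6 cells/mL, 10 μM compound, 30 min) heated for 3 min across 48°C-58°C and extracted in PBS with 0.5% NP-40 at 4°C. Thermal stability values are relative to control samples and come from duplicates. They are given as log2 fold changes.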

[2] = compound: CC1=C(C=C(C=C1)NC(=O)C2=CC(=CC=C2)N(C)C)NC(=O)C3=CC=C(C=C3)O
Method in brief: as §1

[3] = compound: CC1=CC=C(C=C1)SC2=C3C=C(SC3=CN=C2)C(=O)N
Method in brief: as §1

[4] = compound: CC1=NC(=CC=C1)C2=C(N=C(N2)C(C)(C)C)C3=CC4=NC=CN=C4C=C3
Method in brief: as §1

Nexturastat A = compound: CCCCN(Cc1ccc(C(=O)NO)cc1)C(=O)Nc1ccccc1 [Nexturastat A]
Method in brief: as §1

vemurafenib = compound: CCCS(=O)(=O)Nc1ccc(F)c(C(=O)c2c[nH]c3ncc(-c4ccc(Cl)cc4)cc23)c1F [vemurafenib]
Method in brief: as §1

[5] = compound: CCCS(=O)(=O)Nc1ccc(F)c(C(=O)c2c[nH]c3ncc(Cl)cc23)c1F
Method in brief: as §1

[6] = compound: CCCc1cc(C)[nH]c(=O)c1CNC(=O)c1cc(-c2ccnc(N3CCN(C)CC3)c2)cc2c1cnn2C(C)C
Method in brief: as §1

givinostat = compound: CCN(CC)Cc1ccc2cc(COC(=O)Nc3ccc(C(=O)NO)cc3)ccc2c1 [givinostat]
Method in brief: as §1

barasertib = compound: CCN(CCCOc1ccc2c(Nc3cc(CC(=O)Nc4cccc(F)c4)[nH]n3)ncnc2c1)CCOP(=O)(O)O [barasertib]
Method in brief: as §1

Measured: log2 fold change

AP2S1 (UniProt P53680)
inactive: [1] 0.009 | [2] -0.028 | [3] -0.036 | [4] 0.037 | Nexturastat A -0.038 | vemurafenib 0.002 | [5] 0.03 | [6] 0.007 | givinostat -0.015 | barasertib -0.034

BAIAP2 isoform 4 (UniProt Q9UQB8)
inactive: [1] 0.034

BID isoform 2 (UniProt P55957)
inactive: [1] -0.054 | [2] -0.02 | [3] 0.029 | [4] 0.012 | Nexturastat A -0.056 | vemurafenib 0.117 | [5] 0.001 | [6] 0.016 | givinostat -0.001 | barasertib -0.01

ANKZF1 (UniProt Q9H8Y5)
inactive: [1] 0.011 | [2] 0 | [3] -0.055 | [4] -0.059 | Nexturastat A 0.399 | vemurafenib -0.011 | [5] -0.042 | [6] 0.132 | givinostat 0.195 | barasertib 0.04

ARFGEF1 (UniProt Q9Y6D6)
inactive: [1] -0.03 | [2] -0.013 | [3] -0.014 | [4] 0 | Nexturastat A -0.042 | vemurafenib 0.035 | [5] 0.041 | [6] 0.155 | givinostat 0.029 | barasertib -0.015

AGO1 (UniProt Q9UL18)
inactive: [1] -0.213 | [2] -0.021 | [3] -0.025 | [4] 0.193 | Nexturastat A 0.084 | vemurafenib -0.023 | [5] -0.006 | [6] -0.111 | givinostat 0.071 | barasertib -0.064

ACSF3 (UniProt Q4G176)
inactive: [1] -0.002 | [2] 0.038 | [3] 0.007 | [4] 0.023 | Nexturastat A -0.005 | vemurafenib 0.029 | [5] 0.003 | [6] 0.008 | givinostat -0.022 | barasertib 0.051

AKT1 (UniProt P31749)
UniProt P31749, sequence (P31749 whole entry, looked up): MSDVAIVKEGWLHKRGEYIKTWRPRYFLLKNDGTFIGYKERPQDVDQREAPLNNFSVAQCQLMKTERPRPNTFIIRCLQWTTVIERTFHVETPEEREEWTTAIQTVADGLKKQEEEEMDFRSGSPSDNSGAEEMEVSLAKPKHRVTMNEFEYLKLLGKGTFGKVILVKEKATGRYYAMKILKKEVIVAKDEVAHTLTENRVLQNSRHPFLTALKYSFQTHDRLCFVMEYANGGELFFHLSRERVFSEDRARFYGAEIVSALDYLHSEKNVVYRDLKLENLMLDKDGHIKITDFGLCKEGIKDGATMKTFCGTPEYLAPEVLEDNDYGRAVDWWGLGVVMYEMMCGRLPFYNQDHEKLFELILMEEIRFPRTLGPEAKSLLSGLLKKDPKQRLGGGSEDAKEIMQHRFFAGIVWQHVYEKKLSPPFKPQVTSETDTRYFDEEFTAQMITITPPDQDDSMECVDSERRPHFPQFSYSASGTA
inactive: [1] 0.118 | [2] -0.105 | [3] -0.035 | [4] 0.019 | Nexturastat A 0.145 | vemurafenib -0.227 | [5] 0.008 | [6] 0.049 | givinostat 0.133 | barasertib -0.03

BCCIP isoform 2 (UniProt Q9P287)
UniProt Q9P287, sequence (Q9P287 whole entry, looked up): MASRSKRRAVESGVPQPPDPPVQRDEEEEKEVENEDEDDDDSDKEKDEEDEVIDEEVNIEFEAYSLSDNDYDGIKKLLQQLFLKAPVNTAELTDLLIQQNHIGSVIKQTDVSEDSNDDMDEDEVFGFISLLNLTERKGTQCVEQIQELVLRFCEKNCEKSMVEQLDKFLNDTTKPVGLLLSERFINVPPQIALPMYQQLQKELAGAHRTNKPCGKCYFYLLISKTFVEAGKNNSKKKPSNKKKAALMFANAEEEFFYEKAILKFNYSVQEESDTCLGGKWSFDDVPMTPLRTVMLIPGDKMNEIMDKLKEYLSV
inactive: [1] 0.042 | [2] -0.055 | [3] -0.015 | [4] 0.022 | Nexturastat A -0.065 | vemurafenib 0.008 | [5] -0.003 | [6] -0.099 | givinostat -0.066 | barasertib 0.026

AKT2 (UniProt P31751)
UniProt P31751, sequence (P31751 whole entry, looked up): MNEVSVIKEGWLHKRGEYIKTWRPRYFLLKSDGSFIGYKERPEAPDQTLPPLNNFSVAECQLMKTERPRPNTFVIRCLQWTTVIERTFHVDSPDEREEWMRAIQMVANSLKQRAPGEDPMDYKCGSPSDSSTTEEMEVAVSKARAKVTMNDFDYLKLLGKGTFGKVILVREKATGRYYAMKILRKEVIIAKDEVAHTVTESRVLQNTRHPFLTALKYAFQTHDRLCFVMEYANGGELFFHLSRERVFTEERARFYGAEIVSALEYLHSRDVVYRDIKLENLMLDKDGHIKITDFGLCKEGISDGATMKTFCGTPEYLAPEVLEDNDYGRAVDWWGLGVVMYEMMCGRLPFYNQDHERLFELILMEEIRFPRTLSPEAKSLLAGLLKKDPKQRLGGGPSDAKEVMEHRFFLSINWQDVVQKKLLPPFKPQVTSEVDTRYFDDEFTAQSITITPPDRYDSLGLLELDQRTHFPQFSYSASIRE
inactive: [1] 0.018 | [2] 0.033 | [3] 0.006 | [4] 0.019 | Nexturastat A 0.069 | vemurafenib -0.007 | [5] 0.015 | [6] -0.017 | givinostat 0.069 | barasertib 0.079

ATP5ME (UniProt P56385)
UniProt P56385, sequence (P56385 whole entry, looked up): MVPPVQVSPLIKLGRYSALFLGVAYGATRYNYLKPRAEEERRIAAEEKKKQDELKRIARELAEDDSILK
inactive: [1] 0.036 | [2] -0.037 | [3] 0.031 | [4] 0.011 | Nexturastat A -0.035 | vemurafenib -0.003 | [5] -0.041 | [6] -0.041 | givinostat 0.027 | barasertib 0.007

ANP32E (UniProt Q9BTT0)
inactive: [1] 0.041 | [2] -0.098 | [3] 0.091 | [4] -0.02 | Nexturastat A -0.11 | vemurafenib 0.091 | [5] 0.035 | [6] -0.001 | givinostat 0.112 | barasertib 0.076

ADRM1 (UniProt Q16186)
inactive: [1] 0.067 | [2] 0.009 | [3] -0.013 | [4] 0.024 | Nexturastat A 0.104 | vemurafenib -0.022 | [5] -0.028 | [6] 0.01 | givinostat 0.034 | barasertib -0.021

ATP13A3 (UniProt Q9H7F0)
UniProt Q9H7F0, sequence (Q9H7F0 whole entry, looked up): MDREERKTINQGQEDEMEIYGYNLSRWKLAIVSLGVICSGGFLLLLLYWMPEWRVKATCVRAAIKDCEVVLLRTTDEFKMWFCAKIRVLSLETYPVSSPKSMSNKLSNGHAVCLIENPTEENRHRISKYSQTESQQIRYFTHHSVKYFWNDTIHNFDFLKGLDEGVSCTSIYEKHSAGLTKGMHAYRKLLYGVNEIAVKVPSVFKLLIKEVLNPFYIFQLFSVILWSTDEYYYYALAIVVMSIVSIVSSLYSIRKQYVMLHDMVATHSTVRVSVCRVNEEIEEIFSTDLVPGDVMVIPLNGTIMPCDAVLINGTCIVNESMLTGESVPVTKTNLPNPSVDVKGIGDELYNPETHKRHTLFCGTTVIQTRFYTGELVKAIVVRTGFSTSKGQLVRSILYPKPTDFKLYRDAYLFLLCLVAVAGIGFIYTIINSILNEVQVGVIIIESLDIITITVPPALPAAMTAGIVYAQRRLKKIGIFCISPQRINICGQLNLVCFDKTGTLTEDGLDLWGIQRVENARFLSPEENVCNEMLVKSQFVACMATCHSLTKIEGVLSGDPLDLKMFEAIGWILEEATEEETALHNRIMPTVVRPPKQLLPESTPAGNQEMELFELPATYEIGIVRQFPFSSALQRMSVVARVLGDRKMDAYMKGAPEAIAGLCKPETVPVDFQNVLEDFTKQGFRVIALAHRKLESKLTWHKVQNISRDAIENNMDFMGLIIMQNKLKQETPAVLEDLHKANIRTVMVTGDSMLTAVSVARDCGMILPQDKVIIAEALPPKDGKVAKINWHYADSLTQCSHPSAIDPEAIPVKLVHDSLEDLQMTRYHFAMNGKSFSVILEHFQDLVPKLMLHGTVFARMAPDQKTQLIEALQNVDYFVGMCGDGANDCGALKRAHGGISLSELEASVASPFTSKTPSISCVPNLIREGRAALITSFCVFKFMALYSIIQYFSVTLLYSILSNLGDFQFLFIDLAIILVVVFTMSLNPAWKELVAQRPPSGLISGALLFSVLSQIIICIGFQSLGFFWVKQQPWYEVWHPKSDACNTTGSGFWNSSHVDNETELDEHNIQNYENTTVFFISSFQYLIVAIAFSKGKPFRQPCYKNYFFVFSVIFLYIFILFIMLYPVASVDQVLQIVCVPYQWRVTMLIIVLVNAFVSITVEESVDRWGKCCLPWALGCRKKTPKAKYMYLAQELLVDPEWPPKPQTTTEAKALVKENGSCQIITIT
inactive: [1] 0.027 | [2] 0.031 | [3] -0.068 | [4] 0.012 | Nexturastat A -0.042 | vemurafenib -0.014 | [5] -0.02 | [6] -0.076 | givinostat 0.025 | barasertib -0.001

ALDH1B1 (UniProt P30837)
UniProt P30837, sequence (P30837 whole entry, looked up): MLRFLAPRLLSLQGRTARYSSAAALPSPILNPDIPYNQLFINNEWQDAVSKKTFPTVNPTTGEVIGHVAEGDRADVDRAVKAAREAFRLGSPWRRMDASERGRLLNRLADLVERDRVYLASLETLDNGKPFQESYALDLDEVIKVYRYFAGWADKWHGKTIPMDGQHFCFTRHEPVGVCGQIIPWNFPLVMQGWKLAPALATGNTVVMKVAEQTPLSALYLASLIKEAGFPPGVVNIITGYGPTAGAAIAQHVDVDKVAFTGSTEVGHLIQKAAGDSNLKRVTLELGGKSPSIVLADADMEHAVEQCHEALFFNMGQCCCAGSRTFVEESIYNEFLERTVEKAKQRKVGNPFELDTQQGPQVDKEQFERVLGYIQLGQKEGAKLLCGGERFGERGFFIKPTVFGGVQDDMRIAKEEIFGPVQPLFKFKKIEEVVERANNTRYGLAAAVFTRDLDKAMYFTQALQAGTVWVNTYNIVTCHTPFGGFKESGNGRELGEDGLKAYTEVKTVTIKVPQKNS
inactive: [1] 0.054 | [2] 0.008 | [3] 0.128 | [4] 0.017 | Nexturastat A -0.104 | vemurafenib 0.011 | [5] 0.032 | [6] -0.016 | givinostat 0.032 | barasertib -0.001

ARFGAP1 (UniProt Q8N6T3)
inactive: [1] -0.053 | [2] -0.168 | [3] 0.107 | [4] 0.034 | Nexturastat A 0.038 | vemurafenib 0.085 | [5] 0.124 | [6] 0.016 | givinostat 0.029 | barasertib 0.1

BRIX1 (UniProt Q8TDN6)
inactive: [1] 0.038 | [2] -0.061 | [3] -0.09 | [4] -0.134 | Nexturastat A 0.37 | vemurafenib -0.11 | [5] 0.008 | [6] 0.159 | givinostat 0.15 | barasertib -0.197

ARHGAP1 (UniProt Q07960)
UniProt Q07960, sequence (Q07960 whole entry, looked up): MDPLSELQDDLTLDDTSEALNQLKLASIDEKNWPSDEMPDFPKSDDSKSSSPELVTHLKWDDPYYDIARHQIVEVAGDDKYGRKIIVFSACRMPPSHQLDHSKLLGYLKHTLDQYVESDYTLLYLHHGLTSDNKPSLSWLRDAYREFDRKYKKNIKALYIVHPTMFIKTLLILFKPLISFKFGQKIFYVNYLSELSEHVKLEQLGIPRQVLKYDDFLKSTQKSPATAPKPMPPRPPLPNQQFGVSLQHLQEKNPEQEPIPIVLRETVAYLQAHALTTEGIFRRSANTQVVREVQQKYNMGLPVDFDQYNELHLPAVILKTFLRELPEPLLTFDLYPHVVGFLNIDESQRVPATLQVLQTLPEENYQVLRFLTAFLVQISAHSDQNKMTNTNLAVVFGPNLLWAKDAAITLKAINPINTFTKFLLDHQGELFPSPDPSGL
inactive: [1] -0.024 | [2] -0.022 | [3] -0.009 | [4] 0.012 | Nexturastat A 0.03 | vemurafenib 0.002 | [5] 0.052 | [6] -0.018 | givinostat -0.014 | barasertib 0.006

BZW2 (UniProt Q9Y6E2)
UniProt Q9Y6E2, sequence (Q9Y6E2 whole entry, looked up): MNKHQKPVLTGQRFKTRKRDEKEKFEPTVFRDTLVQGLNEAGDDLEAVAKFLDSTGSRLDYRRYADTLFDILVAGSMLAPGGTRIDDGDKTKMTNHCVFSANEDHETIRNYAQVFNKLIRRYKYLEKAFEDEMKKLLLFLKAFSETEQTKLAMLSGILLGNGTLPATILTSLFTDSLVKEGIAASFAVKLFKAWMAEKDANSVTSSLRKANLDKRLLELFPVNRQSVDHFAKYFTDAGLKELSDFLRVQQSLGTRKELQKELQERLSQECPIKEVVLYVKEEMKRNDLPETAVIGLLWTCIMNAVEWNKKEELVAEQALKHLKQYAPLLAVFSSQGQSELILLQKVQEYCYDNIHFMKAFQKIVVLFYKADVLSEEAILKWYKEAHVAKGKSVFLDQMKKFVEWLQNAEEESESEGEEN
inactive: [1] 0.009 | [2] -0.007 | [3] 0.043 | [4] 0.062 | Nexturastat A -0.034 | vemurafenib 0.012 | [5] 0.058 | [6] -0.025 | givinostat 0.011 | barasertib 0.044

ALKBH5 (UniProt Q6P6C2)
inactive: [1] -0.12 | [2] -0.017 | [3] -0.046 | [4] -0.031 | Nexturastat A -0.068 | vemurafenib -0.071 | [5] -0.09 | [6] 0.162 | givinostat 0.092 | barasertib -0.023

ANKRD29 (UniProt Q8N6D5)
inactive: [1] 0.046 | [2] 0.022 | [3] 0.027 | [4] -0.035 | Nexturastat A 0.371 | vemurafenib -0.064 | [5] -0.031 | [6] -0.073 | givinostat 0.247 | barasertib -0.124

BCL9L (UniProt Q86UU0)
inactive: [1] -0.046 | [2] -0.012 | [3] 0.005 | [4] -0.033 | Nexturastat A -0.033 | vemurafenib -0.037 | [5] -0.014 | [6] -0.029 | givinostat 0.043 | barasertib -0.001

AIP (UniProt O00170)
inactive: [1] 0.014 | [2] -0.074 | [3] 0.032 | [4] 0.07 | Nexturastat A -0.07 | vemurafenib 0.071 | [5] 0.088 | [6] 0.065 | givinostat 0.043 | barasertib 0.031

ABHD17A isoform 2 (UniProt Q96GS6)
inactive: [1] -0.004 | [2] -0.031 | [3] 0.035 | [4] -0.068 | Nexturastat A 0.034 | vemurafenib -0.039 | [5] -0.032 | [6] -0.021 | givinostat -0.313 | barasertib 0.016

AHCYL1 (UniProt O43865)
inactive: [1] -0.103 | [2] 0.003 | [3] -0.061 | [4] 0.011 | Nexturastat A 0.014 | vemurafenib -0.029 | [5] -0.015 | [6] -0.039 | givinostat -0.026 | barasertib -0.036

ACSL3 (UniProt O95573)
inactive: [1] 0.005 | [2] -0.051 | [3] 0.1 | [4] 0.029 | Nexturastat A 0.008 | vemurafenib 0 | [5] 0.038 | [6] -0.016 | givinostat 0.032 | barasertib 0.039

ACSL1 (UniProt P33121)
UniProt P33121, sequence (P33121 whole entry, looked up): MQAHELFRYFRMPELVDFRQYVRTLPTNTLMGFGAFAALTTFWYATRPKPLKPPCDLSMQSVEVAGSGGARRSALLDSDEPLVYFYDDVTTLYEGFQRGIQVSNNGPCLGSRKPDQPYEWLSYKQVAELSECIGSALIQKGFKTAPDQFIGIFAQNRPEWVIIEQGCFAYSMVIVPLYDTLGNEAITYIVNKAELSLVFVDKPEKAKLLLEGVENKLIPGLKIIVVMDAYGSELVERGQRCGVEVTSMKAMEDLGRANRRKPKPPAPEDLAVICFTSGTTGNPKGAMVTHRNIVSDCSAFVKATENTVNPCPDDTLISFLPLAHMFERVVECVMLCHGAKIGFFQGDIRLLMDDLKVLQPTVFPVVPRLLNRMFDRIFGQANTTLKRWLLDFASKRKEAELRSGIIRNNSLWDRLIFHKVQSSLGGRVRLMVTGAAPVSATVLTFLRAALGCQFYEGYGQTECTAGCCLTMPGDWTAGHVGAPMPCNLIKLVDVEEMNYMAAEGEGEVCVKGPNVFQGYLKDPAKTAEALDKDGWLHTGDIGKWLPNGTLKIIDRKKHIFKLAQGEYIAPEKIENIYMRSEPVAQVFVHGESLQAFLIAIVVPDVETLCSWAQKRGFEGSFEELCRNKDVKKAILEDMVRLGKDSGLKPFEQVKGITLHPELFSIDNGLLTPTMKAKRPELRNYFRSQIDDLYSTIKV
inactive: [1] 0.01 | [2] 0.01 | [3] 0.031 | [4] 0.056 | Nexturastat A -0.115 | vemurafenib -0.021 | [5] 0.041 | [6] -0.018 | givinostat -0.034 | barasertib -0.002

AP2A1 (UniProt O95782)
inactive: [1] 0.024 | [2] -0.016 | [3] 0.004 | [4] 0.084 | Nexturastat A 0.048 | vemurafenib 0.009 | [5] 0.03 | [6] -0.003 | givinostat 0.008 | barasertib -0.028

APPL1 (UniProt Q9UKG1)
inactive: [1] 0.012 | [2] 0.008 | [3] 0.035 | [4] 0.015 | Nexturastat A -0.032 | vemurafenib 0.066 | [5] 0.017 | [6] -0.033 | givinostat 0.039 | barasertib 0.02

ANXA5 (UniProt P08758)
UniProt P08758, sequence (P08758 whole entry, looked up): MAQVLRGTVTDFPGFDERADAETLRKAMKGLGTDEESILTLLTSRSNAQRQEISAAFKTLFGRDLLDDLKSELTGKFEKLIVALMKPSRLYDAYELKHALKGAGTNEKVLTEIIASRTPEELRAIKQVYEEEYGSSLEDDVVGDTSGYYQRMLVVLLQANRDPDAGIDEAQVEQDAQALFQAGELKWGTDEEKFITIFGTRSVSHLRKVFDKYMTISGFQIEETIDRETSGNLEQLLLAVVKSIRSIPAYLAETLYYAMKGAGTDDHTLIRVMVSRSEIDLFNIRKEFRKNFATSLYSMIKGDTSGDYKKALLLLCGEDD
inactive: [1] 0.057 | [2] -0.065 | [3] -0.01 | [4] 0.068 | Nexturastat A -0.116 | vemurafenib 0.07 | [5] 0.071 | [6] 0.039 | givinostat 0.033 | barasertib 0.034
